Hits are enriched below; roughly 3.7% of the tested compounds scored in any of these assays.
BoNT-F LC inh: BoNT F light chain protease inhibition; Multiplex microsphere protease cleavage assay, flow cytometry; inhibition, % at 10 µM; 0.22% of 360,000 active; AID 588497; in the data active = inhibition above about 35%, passing the limit was not always enough; inconclusive = no clear call, values can overlap the other calls; note: plate controls were buffer without enzyme for full effect and enzyme alone for no effect
Bead autofluor: flagged as autofluorescent in microsphere protease counterscreen; 3.1% of 360,000 active; fluorescence intensity (no concentration beside the values); compound autofluorescence counterscreen, microsphere flow cytometry; active compounds read high; in the data active = fluorescence intensity above about 16000; inconclusive = no clear call, values can overlap the other calls
BoNT A protease: inhibitors of Botulinum neurotoxin A light chain protease; inhibition, % at 10 µM; 0.17% of 360,000 active; multiplex microsphere protease substrate cleavage, flow cytometry; note: plate controls were buffer without enzyme for full effect and enzyme alone for no effect
Anthrax LF prot: anthrax lethal factor protease inhibition | 0.12% of 360,000 active | P15917 | inhibition, % at 10 µM | multiplex microsphere protease cleavage assay, LF; note: plate controls were buffer without enzyme for full effect and enzyme alone for no effect
MazEF act: increases E. coli MazEF RNase cleavage of RNA; FAM/BHQ RNA-DNA oligo cleavage fluorescence, 5 h; P0AE70; activation, % at 20 µM; 0.32% of 350,000 active; AID 504720; in the data active = activation above about 50%
Target sequence (P0AE70 whole entry, looked up): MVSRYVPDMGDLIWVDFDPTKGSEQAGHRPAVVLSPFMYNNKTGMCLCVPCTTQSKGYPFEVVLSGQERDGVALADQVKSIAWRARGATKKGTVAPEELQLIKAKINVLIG
Starred values were filed as active, the others as inactive; ? = inconclusive; · = no result shown. Cut-off read from the data, not from the text of the source, unless noted: active = inhibition above about 30%; inconclusive = no clear call, values can overlap the other calls; inactive = below that.

SMILES	BoNT-F LC inh	Bead autofluor	BoNT A protease	Anthrax LF prot	MazEF act
COc1ccc(Cc2nc(-c3ccccc3)no2)cc1	-4	21271*	-2	-2	-2
CC(C)C1C(=O)N(Cc2cn(CCC3OCCO3)nn2)CCS(=O)(=O)N1Cc1ccc(-c2ccc(F)cc2Cl)cc1 (stereo not given)	8	6183	1	5	·
CCNC(=O)C1(C)CCN(C(=O)c2ccc(F)c(Cl)c2)C1 (stereo not given)	3	3580	0	-2	·
CCOC(=O)c1c(S(=O)(=O)NCC(=O)Nc2cc(C)ccc2OC)c(C)n(C)c1C	-2	4339	1	1	5
Cc1cc(N2CCN(C(=O)c3cccs3)CC2)c(F)cc1[N+](=O)[O-]	?	3360	-3	6	-2
COc1ccc(CNC(=O)C2CCCN(C(=O)Nc3ccc(OC)cc3)C2)cc1 (stereo not given)	-2	3763	-3	4	8
C=CCSc1cc(C)nc2c(-c3ccc(Cl)cc3)c(C)nn12	-1	20069*	0	-1	11
OCCN1CCN(Cc2cccc(Oc3ccc(Cl)cc3)c2)CC1	1	20285*	1	-1	-5
COc1ccc(NC(=O)CC2C(=O)N(C)C(=S)N2Cc2cccs2)cc1 (stereo not given)	-21	10968	-2	0	-1
COc1cc2nc(N3CCNCC3)nc(N)c2cc1OC	-4	17344*	-3	-1	-3
CCOC(=O)[C@]12CCCC=C1N(Cc1ccco1)C(=O)[C@H](CC(=O)NCc1cccc3ccccc13)C2	-8	6549	0	6	·
COc1ccc(C(=O)OCc2ccccc2C#N)cc1S(=O)(=O)N1CCOCC1	0	4155	0	-7	4
Cc1ccc(-c2nnn(Cc3nc4ccccc4s3)n2)cc1	4	21007*	5	2	-16
Oc1c(C=C2N=c3ccccc3=N2)sc(=S)n1C1CCCC1	26	2041	70*	39*	2
Oc1ccc(N=Nc2nc(-c3ccccc3)c(-c3ccccc3)[nH]2)cc1	-25	2907	-2	-5	126*
C#CCN1CCc2onc(-c3ccccc3OC)c2C1=O	8	4057	0	5	·
CCCCNC(=O)c1ccc(CS(=O)(=O)c2ccc(OC)cc2)o1	0	6257	0	-3	-19
Cc1cccc(CSc2nncc(=O)[nH]2)c1	-21	3842	0	4	4
Cc1cc(C)nc(N2CCC(C(=O)NCCc3ccc(Cl)cc3)CC2)n1	-4	3478	0	4	1
CN(CCc1cnn(C)c1)C(=O)C1CCC(=O)N(CC2CCCCC2)C1 (stereo not given)	1	4824	-1	-1	1
O=C(Nc1ccccc1)c1ccc(NCCN2C(=O)CCC2=O)c([N+](=O)[O-])c1	-4	3328	0	-2	51*
COc1ccccc1-c1nnc(SCC(=O)Nc2ccc(Cl)cc2Cl)o1	-1	9273	0	-13	5
C=CCn1c(O)c(C(C)=NCc2ccco2)c(=O)[nH]c1=O	0	21930*	0	0	2
COc1ccc(CSC(=S)NNc2ccccc2)cc1	-4	4029	0	-2	-5
Cc1occc1-c1nnc(SCC(=O)Nc2nc3ccccc3s2)o1	0	19093*	1	-2	8
SMILES	BoNT-F LC inh	Bead autofluor	BoNT A protease	Anthrax LF prot	MazEF act
O=C(Nc1ccccc1Cl)N1CCN(c2ccc3nnc(-c4ccc(F)cc4)n3n2)CC1	7	20523*	?	0	24
CCCCN(C=O)c1c(CC)nc2ccc(C(=O)N3CCN(C(=O)c4ccco4)CC3)cn12	-7	4024	-1	0	·
O=C(Nc1ccc2nc(-c3ccco3)c(-c3ccco3)nc2c1)N1CCN(c2ccccn2)CC1	15	5771	41*	20	-9
COc1ccc(OC)c(-c2cc(C(=O)Nc3c(C)n(C)n(-c4ccccc4)c3=O)no2)c1	-4	16603*	-1	-5	1
CCC(=O)Nc1ccc(S(=O)(=O)N2CCCCC2)cc1OC	-8	10577	-1	0	3
CCOC(=O)c1[nH]c2cc3c(cc2c1CCCN1C(=O)c2ccccc2C1=O)OCCO3	2	19746*	?	2	-10
CC1C/C(=N\NC(=S)NCc2ccccc2)CC(C)(C)C1 (stereo not given)	-6	22911*	?	-4	-3
COCC(=O)N(Cc1cc2ccc(C)cc2[nH]c1=O)c1ccc(OC)cc1	1	23081*	?	-2	-2
Cc1ccc(NS(=O)(=O)c2ccc3c(c2)OCCCO3)cc1S(=O)(=O)N1CCOCC1	16	2930	0	5	1
CCC1(C)Cc2c(sc3c2c2ncnn2c2nnc(SCC(=O)NCc4ccco4)n32)CO1 (stereo not given)	-12	4889	0	2	2
COc1ccc(C(=O)N(C)CCCC2CCCC2)cc1OC1CCN(C(C)C)CC1	1	5861	0	4	4
CCCCC(=O)Nc1ccc(C(=O)N2CCC(C(=O)OCC)CC2)cc1	3	23061*	1	2	-3
CCCSc1nc2sc3c(c2c(=O)[nH]1)CCN(Cc1ccccc1)C3	?	8728	32*	24	-54
Cc1cc(=O)oc2cc(OCCCN3C(=O)c4ccccc4C3=O)ccc12	-5	2134	0	-1	-5
CC1(C(=O)NS(=O)(=O)c2ccccc2Cl)CCN1C(=O)c1cccc2ccccc12 (stereo not given)	-2	2931	0	-10	·
Cc1cccc(CC(=O)N2CCCC2)c1	?	4067	-1	3	8
Cc1ccccc1/C(N)=N/OC(=O)N1c2ccccc2Sc2ccccc21	-5	23999*	-2	-2	-6
N#C/C(=C/c1ccc(-c2ccccc2)o1)c1nc(-c2cccs2)cs1	30	15612	48*	34*	-24
CC(=O)Nc1ccc(S(=O)(=O)NCCC(=O)Nc2cc(C)ccn2)cc1	6	5857	-1	-2	7
CCOc1cc(N2CCOCC2)c(OCC)cc1NC(=O)c1ccccc1N1CCCC1=O	-16	3196	0	-5	6
CCOC(=O)CSc1nc2sc3c(c2c(=O)n1-c1ccccc1)CCN(C(C)C)C3	4	5608	56*	6	-13
C[C@@H]1Cn2cnc(C(=O)N[C@@H](C)C(=O)OC(C)(C)C)c2C(=O)N1	-2	3442	0	0	3
CS(=O)(=O)N1N=C(c2ccccc2)CC1c1ccc2nccnc2c1 (stereo not given)	10	10220	3	1	-1
CC(=O)Nc1cncc(-c2cnn(CC(C)C)c2)n1	-1	2928	0	-2	·
N#C/C(=C\c1ccc(N2CCOCC2)o1)c1nc2ccccc2[nH]1	102*	11443	-17	-4	-143
CN(C)c1ncnc2c1ncn2[C@H]1CN(CCN2CCOCC2)C[C@@H](CO)O1	-9	3795	0	-4	·
COCCNC(=O)C1(C)CCCN(C(=O)c2cccnc2SC)C1 (stereo not given)	1	2797	0	-2	·

Screening results deposited in PubChem BioAssay by several laboratories.
